Screens as filed in PubChem BioAssay.
This is a sample that favours compounds with a hit; in the whole collection about 5.2% have one here.
EphB4 ephrin blk: blocks human EphB4 binding to ephrin-B2; P54760; EphB4 LBD / TNYL-RAW-Alexa532 peptide, fluorescence polarization; inhibition, % at 7 µM; 0.15% of 97,000 active;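 active means inhibition above the screen-wide mean inhibition plus 3 SD, cut at about 15% in these data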;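 further: 0% = DMSO wells and 100% = excess unlabeled TNYL-RAW peptide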
Target sequence (P54760 whole entry, looked up, the tested form may be a part): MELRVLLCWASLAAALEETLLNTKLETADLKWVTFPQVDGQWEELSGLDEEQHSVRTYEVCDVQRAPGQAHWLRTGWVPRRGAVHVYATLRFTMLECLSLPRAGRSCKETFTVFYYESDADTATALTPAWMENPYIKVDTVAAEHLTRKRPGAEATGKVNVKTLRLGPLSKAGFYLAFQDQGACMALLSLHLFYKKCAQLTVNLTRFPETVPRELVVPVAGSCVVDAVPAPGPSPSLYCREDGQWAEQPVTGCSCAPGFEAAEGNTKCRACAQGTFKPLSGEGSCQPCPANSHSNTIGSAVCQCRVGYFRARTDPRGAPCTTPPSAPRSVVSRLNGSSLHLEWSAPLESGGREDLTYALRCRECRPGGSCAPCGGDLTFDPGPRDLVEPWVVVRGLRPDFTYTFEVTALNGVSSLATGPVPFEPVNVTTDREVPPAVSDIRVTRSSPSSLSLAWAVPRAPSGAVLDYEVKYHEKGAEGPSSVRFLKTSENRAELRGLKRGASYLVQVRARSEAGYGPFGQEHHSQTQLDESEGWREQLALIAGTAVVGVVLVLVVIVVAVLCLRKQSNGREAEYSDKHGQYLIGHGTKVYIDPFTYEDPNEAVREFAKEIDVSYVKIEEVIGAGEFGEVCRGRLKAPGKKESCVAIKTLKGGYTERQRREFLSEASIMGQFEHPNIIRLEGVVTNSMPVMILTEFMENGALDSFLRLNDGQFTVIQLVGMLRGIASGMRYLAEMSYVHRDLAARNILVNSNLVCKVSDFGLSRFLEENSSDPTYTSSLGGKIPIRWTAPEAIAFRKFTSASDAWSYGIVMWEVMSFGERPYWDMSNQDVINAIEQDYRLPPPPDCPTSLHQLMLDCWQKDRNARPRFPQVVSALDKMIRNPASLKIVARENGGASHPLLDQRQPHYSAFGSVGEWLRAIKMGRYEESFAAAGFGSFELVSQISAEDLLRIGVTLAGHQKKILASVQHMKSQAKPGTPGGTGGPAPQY
Calb biofilm kill: kills Candida albicans biofilms; AID 834; C. albicans biofilm + clotrimazole, Alamar Blue; 0.14% of 85,000 active; inhibition, % at 6 µM;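 active means inhibition above 20%; inactive means inhibition below 20%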;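 further: preformed 24 hr biofilms exposed to compound for 48 hr; 0% = biofilm without compound and 100% = blank killed by clotrimazole plus chlorhexidine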
PostGolgi yeast: growth inhibition of a yeast mutant, post-Golgi transport screen. 0.9% of 98,000 active. inhibition, % at 10 µM. AID 739. post-Golgi transport phenotypic cell assay;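 further: yeast cells grown in 1536-well plates; yeast grown about 18 h at 30C before absorbance read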
PostGolgi ctrl: yeast control strain growth, post-Golgi counter-screen | AID 738 | efflux-deficient yeast background strain, growth absorbance A615, 16 h | 5% of 98,000 active | inhibition, % at 10 µM
* = called active by the depositor; . = not tested or not shown. Unless noted, no stated cut-off is given here; in the data, active means inhibition above about 30%; inactive means the rest.

SMILES	EphB4 ephrin blk	Calb biofilm kill	PostGolgi yeast	PostGolgi ctrl
O=C1N[C@@H](Cc2ccccc2)C(=O)N1CCN1CCOCC1	1	3	2	2
Cc1cccc2cc(CN(Cc3ccccc3)C(=O)N3CCOCC3)c3nnnn3c12	4	3	.	.
CCn1c(Sc2nc(C)nc3scc(-c4cccs4)c23)n[nH]c1=O	6	6	104*	102*
Clc1ccc(-n2ncc3c(NCc4ccccn4)ncnc32)cc1	7	4	-3	32*
COc1ccc(OC)c(CN2CCN(C(=O)c3cccc4ccccc34)CC2)c1	0	-1	3	34*
CN1CCN(CC(=O)N2CCn3c4c(c5cc(C6CCCCC6)ccc53)CCCC42)CC1 (stereo not drawn)	5	0	53*	86*
COc1ccc(Nc2nc(N)nc(CSc3nnc(N)s3)n2)cc1	-2	5	32*	-4
CCCCSc1nnc(-c2cc(Br)ccc2N)c(=O)[nH]1	1	-2	8	36*
Cc1ccc(S(=O)(=O)N2CCOCC2)cc1C(=O)N1c2ccccc2Sc2ccccc21	5	.	22	19
CCc1nc(NCc2ccc3c(c2)OCO3)c2oc3ccccc3c2n1	-2	9	0	55*
CN(Cc1ccccc1)C(=O)Cn1c(=O)oc2cc(S(=O)(=O)NCc3ccccc3)ccc21	0	9	-11	-2
O=C(NCCCn1ccnc1)c1cc(-c2ccc3c(c2)OCO3)on1	-4	.	-3	-4
O=c1[nH]c(SCc2cccc(Cl)c2)nc2c1CCCC2	-4	10	0	34*
c1ccc(-c2c(-c3ccccc3)n(Cc3ccco3)c3ncnc(NCCCn4ccnc4)c23)cc1	-6	4	96*	94*
COC(=O)c1cccc(NC(=O)C2COc3ccccc3O2)c1 (stereo not drawn)	-3	6	6	39*
C=CCOc1c(Cl)cc(C2NC(=O)NC(C)=C2C(=O)OC)cc1Cl (stereo not drawn)	0	1	7	51*
Cc1cc(Br)ccc1NC(=O)CNC(=O)CN1C(=O)NC2(CCCCCC2)C1=O	3	5	-3	2
Nc1nc2sc3c(c2c(=O)s1)CCCC3	4	10	-1	39*
O=C(CC(=O)NC1CCCCC1)N/N=C/c1cccc2ccccc12	2	.	-4	12
CCCN(CCC)S(=O)(=O)c1ccc(NS(=O)(=O)c2ccc(F)cc2)cc1	1	-1	1	0
COC(=O)c1sc2cc(C(F)(F)F)cnc2c1-c1ccccc1	4	.	8	45*
Cc1ccc(S(=O)(=O)Nc2nc(C)c(NC(=O)Nc3ccc(Cl)cc3Cl)s2)cc1	-8	.	5	41*
CCCS(=O)(=O)N1CCCC(C(=O)NCCCN(CC)c2cccc(C)c2)C1 (stereo not drawn)	-6	10	13	31*
O=C(C1CC=CCC1)N1CCN(C(=O)C2CC=CCC2)CC1 (stereo not drawn)	0	6	.	.
Cc1nn(C(=O)CCCC(=O)n2nc(C)c(Cl)c2C)c(C)c1Cl	5	4	.	.
SMILES	EphB4 ephrin blk	Calb biofilm kill	PostGolgi yeast	PostGolgi ctrl
CCOC(=O)c1c(CN2CCN(C)CC2)oc2ccc(OC)cc12	4	8	-1	-15
Cn1c(C(=O)N2CCc3ccccc3C2)cc2oc3ccccc3c21	.	.	-2	56*
COc1cccc(OCC(=O)N(Cc2nc(-c3ccc(Cl)cc3)no2)C(C)C)c1	-6	1	10	54*
COc1ccc(S(=O)(=O)N2CCN(Cc3ccc4c(c3)OCO4)CC2)c2ccccc12	0	13	-7	35*
Cc1cc(C)n2c(Nc3ccc4c(c3)OCCO4)c(-c3ccccc3)nc2n1	-1	1	10	44*
CC1CCc2sc3nc(NCc4ccco4)n4ncnc4c3c2C1 (stereo not drawn)	-1	8	-12	63*
O=S(=O)(c1ccc(OCC(O)CN2CCN(c3ccccc3)CC2)cc1)N1CCOCC1 (stereo not drawn)	-2	2	-6	-7
O=C(OCc1cc2ccccc2[nH]c1=O)C1CCCCC1	4	-1	30*	13
CCOc1ccc(Cl)cc1S(=O)(=O)N1CCN(c2ccc(F)cc2)CC1	2	7	0	33*
CCCCSc1nnc(CCCCCNC(=O)OC(C)(C)C)o1	8	9	-2	7
O=c1c2ccccc2nc(/C=C/c2cccc([N+](=O)[O-])c2)n1CCCO	0	.	.	.
COc1ccc(C2=NC(C(F)(F)F)(C(F)(F)F)c3c(n(C)c(=O)n(C)c3=O)N2)cc1	2	.	92*	9
NC(=O)c1oc2ccccc2c1NC(=O)CN1CCCCC1	5	-7	0	-2
O=C(Cc1ccccc1)NC(NCCc1ccccc1)C(Cl)(Cl)Cl (stereo not drawn)	6	.	5	-2
COc1ccc(S(=O)(=O)N2CCOCC2)c(Cl)c1Cl	0	4	-1	30*
CCCCc1c(O)c2ccccc2[nH]c1=O	-3	9	6	43*
COC(=O)c1cccc2c1-c1ccccc1/C2=N/O	-7	9	-9	47*
COC(=O)[C@@H](N)CS	.	11	.	.
CC(C)CN1C(=O)c2ccc(NC(=O)c3ccccc3F)cc2C1=O	3	3	-9	33*
CCCCCOc1ccc(Cl)cc1CN1CCOCC1	3	7	58*	26
CC(C)(C)c1ccccc1NC(=O)c1ccco1	-12	6	9	2
O=C(OCCN1C(=O)c2ccccc2C1=O)c1cccs1	-10	5	-5	5
CCN1CCN(C(=O)Nc2cccc(C(F)(F)F)c2)CC1	6	4	5	31*
Cc1ccc(C(=O)N/C(=C\c2ccco2)C(=O)NCCCn2ccnc2)cc1C	-2	.	9	0
Cc1ccc(NC(=O)Cn2cncc2-c2ccc([N+](=O)[O-])cc2)cc1C	-3	.	1	33*
SMILES	EphB4 ephrin blk	Calb biofilm kill	PostGolgi yeast	PostGolgi ctrl
COc1ccccc1N1CCN(C(=O)COc2ccc(C)cc2Br)CC1	-2	5	-1	35*
CCc1ccc(OCC(=O)N2CCN=C2c2ccccc2)cc1	0	6	2	-3
COc1ccc2c(c1)C(=NO)c1cc(OC)ccc1-2	.	3	-7	46*
CCCS(=O)(=O)c1nnnn1-c1cccc(OC)c1	.	8	55*	29
CCC(C)(C)n1nnnc1C(c1ccc2ncccc2c1)N1CCCC(C)C1 (stereo not drawn)	-5	-3	.	.
COC(=O)c1ccc2c(=O)n(CC3CCCO3)c(SCC(=O)Nc3ccccc3Cl)nc2c1 (stereo not drawn)	-1	3	4	20
Cc1nc(-c2cccc(S(=O)(=O)N3CCCCCC3)c2)cs1	-7	2	-4	16
Cc1noc(C)c1COc1ccc(C(=O)OCC(=O)NC2CCCCC2C)cc1 (stereo not drawn)	-3	10	2	4
O=C(Nc1ccc2c(c1)OCO2)C1CCN(S(=O)(=O)c2cccc3cccnc23)CC1	3	8	-7	-9
CCOC(=O)Cc1csc(NC(=O)CCCCCN2C(=O)c3cccc4cccc(c34)C2=O)n1	5	1	.	.
CCCCN1C(=O)c2ccc(C(=O)Nc3c(N)n(CCCC)c(=O)n(C)c3=O)cc2C1=O	.	.	-9	7
COc1cc(/C=C(\C#N)c2nc3ccccc3[nH]2)ccc1Oc1ccc([N+](=O)[O-])cn1	-16	.	15	2
